# From PubChem BioAssay AID1486 (The Scripps Research Institute Molecular Screening Center, 2009)
# Screen size: about 220,000 compounds; about 2,400 (1.1%) were called active.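 How the source made its calls: active means inhibition above a per-campaign cutoff, the mean inhibition of all tested compounds plus 3 SD (cut at about 27% in these data); inactive means the rest.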 Many of the other results were omitted from the sample, so actives are more common in it than they were.
# Assay: growth loss in parental Ba/F3 cells – cell-based, murine pro-B, CellTiter-Glo luminescence, counter-screen for JAK2V617F inhibitor project (AID 1486);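 further: 0% = DMSO wells and 100% = JAK Inhibitor I control wells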
# Settings: Ba/F3 parental viability, CellTiter-Glo ATP luminescence; at 5.6 µM; hits give high values
row,Compound,inhibition
1,C=CCNC(=S)N1CCc2[nH]c3ccccc3c2C1,0.22% (inactive)
2,CN(C)c1ccc(/C=N/N(Cc2ccccc2)c2ccccc2)cc1,8.22% (inactive)
3,O=C(CSc1nnc(-c2cccs2)n1-c1ccccc1)NCc1ccco1,1.12% (inactive)
4,COc1ccc(C(=O)C[n+]2ccc(C)cc2)cc1,2.06% (inactive)
5,CN(C)/C(CN1CCCCC1)=C1\N=C(c2ccccc2)OC1=O,7.38% (inactive)
6,Cc1cccc(Cn2cnc3c(N)c(C)c(C)cc32)c1,32.6% (active)
7,CCOn1c(SC(C)C)nc2ccccc2c1=O,3.34% (inactive)
8,Cc1ccc(OCC(=O)N/N=C/c2ccncc2)cc1,-0.78% (inactive)
9,COc1ccc(-n2cc(CNC3CCOCC3)c(-c3cccc(F)c3)n2)cc1,5.7% (inactive)
10,CCOC(=O)N1CCN(C(=O)C2CCN(Cc3ccc(OC)cc3OC)CC2)CC1,3.57% (inactive)
11,C/C(=N\NC(=O)c1cccnc1)c1ccc(-n2ccnc2)cc1,-0.08% (inactive)
12,COc1cc2c(cc1OC)CN(C(=O)c1cc(=O)c3ccccc3o1)CC2,24.8% (inactive)
13,O=C(O)CC1=C(Nc2ccccc2)C(=O)N(c2ccccc2)C1c1ccc(Cl)cc1 (stereo not drawn),1.11% (inactive)
14,CC1=C(C)CC(C(=O)NNC(=O)c2csc3c2CCC(C(C)(C)C)C3)C(C(=O)O)C1 (stereo not drawn),4.65% (inactive)
15,Nc1nonc1-n1nnc(C(=O)N/N=C/c2cc(Br)ccc2O)c1CSC1=NCCS1,4.7% (inactive)
16,CCN(CC)CCn1c(N)c(S(=O)(=O)c2ccccc2)c2nc3ccccc3nc21,5.27% (inactive)
17,CCOC(=O)c1ccccc1NS(=O)(=O)c1ccc(OC)cc1,5.36% (inactive)
18,O=C(O)c1cccc(NC(=S)N/N=C/c2c[nH]c3ccccc23)c1,7.89% (inactive)
19,S=c1[nH]nc(-c2ccccc2)n1/N=C/c1c[nH]c2ccccc12,0.81% (inactive)
20,O=C(Nc1ccccc1Cl)c1ccc2nsnc2c1,9.68% (inactive)
21,Cc1nc(-c2ccccc2)cn2c1nc1ccccc12,6.83% (inactive)
22,O=C1CCCC(O)=C1C=NCCc1ccccc1,42.9% (active)
23,CN(CC(=O)NC1CCCC1)S(=O)(=O)c1cnc[nH]1,-0.47% (inactive)
24,CCN(CC)CCCN=Cc1c(O)n(-c2ccc(C)cc2)c(=O)c2ccccc12,1.41% (inactive)

row,Compound,inhibition
1,COCCCNC(=O)/C=C/c1ccc(OCc2c(F)cccc2Cl)cc1,2.28% (inactive)
2,N=C1/C(=C/c2cccn2-c2cccc([N+](=O)[O-])c2)C(=O)N=C2SC=CN12,3.29% (inactive)
3,Cc1ccc(NC(=O)Cn2nc(C)c3ccccc3c2=O)c(C)c1,4.31% (inactive)
4,Cc1cc(C)n(-c2nnc(C)n2NC(=O)c2cccc(Cl)c2)n1,-0.31% (inactive)
5,CC(=O)c1ccc2c(c1)OCCOCCOc1ccc(C(C)=O)cc1OCCOCCO2,6.46% (inactive)
6,Oc1ccc2ccccc2c1N=Nc1nccs1,101% (active)
7,Cc1noc(C)c1C(=O)OCC(=O)/C=C1\N(C)c2ccccc2C1(C)C,4.98% (inactive)
8,CCCCN(C(=O)c1ccc(OC(F)(F)F)cc1)c1c(N)n(CCC)c(=O)[nH]c1=O,3.34% (inactive)
9,CN(Cc1ccccc1)C(=O)CCc1ccccc1,1.56% (inactive)
10,O=S(=O)(c1ccc(-c2ccccc2)cc1)N1CCCC1,7.94% (inactive)
11,Cc1cccc(NC(=O)COc2ccc(Br)cc2C)n1,6.66% (inactive)
12,O=C(Nc1ccc2c(c1)OCCO2)c1cnccn1,4.31% (inactive)
13,Cc1cc(C(=O)CSc2nc(N)cc(=O)[nH]2)c(C)n1Cc1ccco1,33.8% (active)
14,CC1CCN(Cc2nc(-c3ccc(Cl)cc3)no2)CC1,36% (active)
15,Cn1c(=O)c2c(nc(N/N=C/c3cccs3)n2Cc2ccc(Br)cc2)n(C)c1=O,2.68% (inactive)
16,O=C(CNS(=O)(=O)c1ccccc1)NCC(=O)OCc1ccccc1F,8.12% (inactive)
17,Cc1ccc(NC(=O)c2oc3ccccc3c2C)c([N+](=O)[O-])c1,2.45% (inactive)
18,Cc1ccc(/C=N/NC(=S)NC2CCCCC2)o1,-7.43% (inactive)
19,Clc1ccc(C[n+]2cc(-c3ccccc3)n3c2CCC3)cc1,63.7% (active)
20,O=C(/C=C/Sc1ncn[nH]1)c1ccc(Cl)cc1,59.2% (active)
21,Cc1csc(CN(C)C(=O)CC2C(=O)NCCN2CC(C)(C)C)n1 (stereo not drawn),9.22% (inactive)
22,Cc1ccccc1CS(=O)(=O)CC1(O)CCN(C(=O)c2cccc(C(F)(F)F)c2)CC1,-1.41% (inactive)
23,CCN(CC)CCNCc1ccc(OCc2ccc(Cl)nc2)c(OC)c1,2.52% (inactive)
24,COc1ccc(-c2cc(C(F)(F)F)nc(SCC(=O)Nc3ccc4c(c3)OCO4)n2)cc1OC,6.51% (inactive)

row,Compound,inhibition
1,CC1(C)CC(N2CCN(C(c3ccccc3)c3ccccc3)CC2)=CC(=[N+]2CCCCC2)C1,88.5% (active)
2,COc1ccc(NC(=S)Nc2ccccc2Cl)cn1,9.94% (inactive)
3,COc1cc(OC)cc(C(=O)NC2CCN(C(=O)N3c4ccccc4Sc4ccccc43)CC2)c1,6.78% (inactive)
4,N#Cc1ncc(C(F)(F)F)cc1Oc1cccnc1,3.06% (inactive)
5,Cc1noc(C)c1COc1cccc(C(=O)Nc2cccnc2)c1,1% (inactive)
6,Cc1ccc(S(=O)(=O)N2CCCC2C(=O)OCc2nc3sc(C)c(C)c3c(=O)[nH]2)cc1 (stereo not drawn),3.55% (inactive)
7,O=C(N/N=C/c1coc2ccccc2c1=O)c1cc2ccccc2o1,4.3% (inactive)
8,O=C(NNc1ccccn1)c1ccc(Cl)nc1,3.58% (inactive)
9,Cn1c(=O)c2c(nc(NCCc3ccccc3)n2Cc2ccccc2)n(C)c1=O,6.77% (inactive)
10,COc1ccc(-c2csc(-c3cccs3)n2)cc1OC,6.08% (inactive)
11,CC(=O)Nc1ccc(Nc2c3ccccc3nc3ccccc23)cc1,97.3% (active)
12,Cc1ccc(-n2c(C)cc(/C=N/Nc3ccc([N+](=O)[O-])cn3)c2C)c(C)c1,50.2% (active)
13,Cc1ccc(N=C2NC(=O)c3cccc([N+](=O)[O-])c32)cc1,2.95% (inactive)
14,Cc1cc(Oc2ccccc2)nc(N2CCOCC2)n1,2.47% (inactive)
15,Cc1ccc(CN(C)CC(=O)Nc2cccc([N+](=O)[O-])c2)o1,1.42% (inactive)
16,COc1ccc(N2CCN(Cc3cc(=O)oc4ccc5ccccc5c34)CC2)cc1,5.38% (inactive)
17,COc1ccc2nc(Nc3nc4ccc(NC(C)=O)cc4s3)sc2c1,1.76% (inactive)
18,CCCOn1c(-n2nc(C)cc2C)nc2ccccc2c1=O,34% (active)
19,COC(=O)COc1ccc(S(=O)(=O)Nc2ccc(NC(C)=O)cc2)cc1,3.84% (inactive)
20,Cc1ccc(C)c2[nH]c(=O)c(CCNC(=O)c3cccs3)cc12,6.4% (inactive)
21,COC(=O)C(NC(=O)c1ccc(OC)cc1)(Nc1ncc(S(=O)(=O)c2ccc([N+](=O)[O-])cc2)s1)C(F)(F)F (stereo not drawn),-1.49% (inactive)
22,Cc1ccc(NC(=O)CN(C)CC(=O)Nc2cccc(F)c2)cc1[N+](=O)[O-],27.9% (active)
23,COc1cc(/C=C2/C(=O)ON=C2C)ccc1OCc1cccc(F)c1,59.9% (active)
24,Cc1cc(C)nc(S/C=C/C(=O)c2ccccc2)n1,6.81% (inactive)

row,Compound,inhibition
1,CCn1c(SCC(=O)Nc2ccc(C)cc2)nc2nc3c(cc2c1=O)CCCC3,1.35% (inactive)
2,O=C(Cn1c(COc2ccccc2)nc2ccccc21)Nc1cc(Cl)c(Cl)cc1Cl,2.68% (inactive)
3,O=C(O)Cc1csc(NC(=O)CSc2nnnn2-c2ccc(O)cc2)n1,-4.21% (inactive)
4,O=c1cc(-c2ccccc2)[nH]c2cc(F)ccc12,72.4% (active)
5,O=C(CNCc1cccs1)Nc1cc(S(=O)(=O)N2CCCC2)ccc1Cl,-6.85% (inactive)
6,CN(C)CCCNC(=O)/C=C/c1ccc(OCc2c(F)cccc2Cl)cc1,7.63% (inactive)
7,Cc1cc(=O)[nH]c(SCC(=O)Nc2ccc(Br)cc2)n1,-7.26% (inactive)
8,C=CC[n+]1c(-c2ccc(C)cc2)csc1NNC(=O)Nc1ccccc1,57.4% (active)
9,O=C(Nn1c(SCc2ccc([N+](=O)[O-])cc2)nc2ccccc2c1=O)c1ccc(F)cc1,-1.55% (inactive)
10,Cc1cccc(NC(=O)COc2ccccc2C)n1,83.3% (active)
11,CCOC(=O)c1ccc(NNC(C)=O)c([N+](=O)[O-])c1,-0.42% (inactive)
12,Cc1ccc(-c2nc(SCC(=O)Nc3ccccc3OC(F)F)c3c(C)c(C(=O)O)sc3n2)cc1,1.45% (inactive)
13,COc1cc(/C=C2/C(=O)ON=C2C)ccc1OCc1ccccc1F,5.96% (inactive)
14,COc1ccc(F)cc1S(=O)(=O)Nc1ccc2c(c1)OCO2,3.23% (inactive)
15,CC1CCCCN1S(=O)(=O)c1ccc(C(=O)Nc2nnc(-c3cccs3)o2)cc1 (stereo not drawn),34.1% (active)
16,COc1ccc(CC(NC(C)=O)C(=O)NC2CCN(C(=O)C3CC3)CC2)cc1OC (stereo not drawn),-2.26% (inactive)
17,COc1ccc(OC)c(Nc2nc(-c3ccc(O)c(O)c3)cs2)c1,7.93% (inactive)
18,CCN(CC)c1ccc(/C=N/Nc2nc(C)cc(C)n2)c(O)c1,3.74% (inactive)
19,O=C(O)c1ccn(COc2ccc(Br)cc2)n1,6.73% (inactive)
20,CCN1CCN(C(c2cccnc2)c2cc(Cl)c3cccnc3c2O)CC1 (stereo not drawn),4.4% (inactive)
21,CCN(C(=O)COC(=O)c1c(NC(C)=O)sc(C)c1C)C1CCS(=O)(=O)C1 (stereo not drawn),8.25% (inactive)
